Activity calls are given as the source filed them. Rule for the calls: active = hit-call score of the fitted dose curve at least 0.9, where 1 is the maximum; inactive = score below 0.9.
Each compound was assayed on JUN Transcription Factor, JUN (gene 3725) (assay: LTEA_HepaRG_JUN: Life Technologies and Expression Analysis (LTEA) Assay for JUN Transcription Factor using HepaRG (AID 2283513)). Conditions: mRNA level, 48 h; actives raise or lower the signal.
In short: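 Gene-expression endpoint: JUN mRNA (qRT-PCR, normalized to three reference genes) in HepaRG cultures treated 48 h with chemicals, duplicate wells, 100 uM maximum with half-log dilutions; bidirectional fitting relative to 0.5% DMSO.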

Row | Structure (SMILES) | outcome | AC50
1 | c1ccc2n[nH]nc2c1 | inactive | –
2 | CC(C)(c1cc(Br)c(O)c(Br)c1)c1cc(Br)c(O)c(Br)c1 | – | 94.7 µM (active)
3 | CCCCCCCCOC(=O)c1cc(O)c(O)c(O)c1 | inactive | –
4 | CN(C)c1ccc(C(=C2C=CC(=[N+](C)C)C=C2)c2ccc(N(C)C)cc2)cc1 | – | 89.2 µM (active)
5 | COc1ccc2cc(S(=O)(=O)N[C@H](CC(=O)N[C@H](Cc3ccc(CN4[C@H](C)CCC[C@@H]4C)cc3)C(=O)N(C)C(C)C)c3ccc4c(c3)OCO4)ccc2c1 | – | 57.8 µM (active)
6 | Clc1cc(Cl)c2c(c1)N=C1CCCCCN1C2 | inactive | –
7 | CC(C)(O)c1ccc(CNC(=O)c2cccnc2Oc2ccc3nonc3c2)cc1 | inactive | –
8 | CC/C(=C(/CC)c1ccc(O)cc1)c1ccc(O)cc1 | – | 79.2 µM (active)
9 | COc1cc(C(=O)NC2CCN(C)CC2)ccc1Nc1ncc2c(n1)N(C1CCCC1)CC(F)(F)C(=O)N2C | – | 25.9 µM (active)
10 | CCN(CC)C(=O)c1cc(S(=O)(=O)Cc2ccccc2)c(N2CCC(c3ccccc3)CC2)cc1N(CC)CCN(C)C | – | 30.4 µM (active)
11 | CC[C@@H]1C[C@H](N(Cc2cc(C(F)(F)F)cc(C(F)(F)F)c2)C(C)=O)c2cc(C(F)(F)F)ccc2N1C(=O)OC(C)C | inactive | –
12 | c1ccc2ccccc2c1 | inactive | –
13 | CCCCCCCCCCCO | inactive | –
14 | Cc1ccc(C(C)C)cc1 | inactive | –
15 | OC12N=C(c3ccccc3)SC1Cc1cc(Cl)ccc12 (configuration not stated) | inactive | –
16 | CN(C)C(=O)C1(N2CCCCC2)CCN(CC[C@@]2(c3ccc(Cl)c(Cl)c3)CN(C(=O)c3ccccc3)CCO2)CC1 | – | 31 µM (active)
17 | O=CCCCC=O | inactive | –
18 | NCc1cccc(C2CCN(C(=O)c3ccc(C#Cc4ccccc4F)o3)CC2)c1 | inactive | –
19 | COc1cccc([C@H](O)C2CCN(CCc3ccc(F)cc3)CC2)c1OC | inactive | –
20 | CC(C)(C)c1csc(-c2cc3cc(OCc4ccccc4CC(=O)O)ccc3o2)n1 | – | 78.9 µM (active)
21 | O=c1c(-c2ccc(O)cc2)coc2cc(O)cc(O)c12 | inactive | –
22 | CCCCCCCC[Si](OCC)(OCC)OCC | inactive | –
23 | CCCCOC(=O)CC(CC(=O)OCCCC)(OC(C)=O)C(=O)OCCCC | inactive | –
24 | CCCCCCCCN(C)CCCCCCCC | inactive | –
25 | CC[C@H](NC(=O)c1cc(F)ccc1NS(=O)(=O)c1cccc2cccnc12)c1ccccc1 | inactive | –
26 | CCCCCCCCCCCC[N+](C)(C)C | – | 82.8 µM (active)
27 | O=C1c2ccccc2C(=O)N1CCc1noc(-c2ccc(CN3CCCCCC3)s2)n1 | inactive | –
28 | CC1=CC(=O)/C(=C(/C)O)C(=O)O1 | inactive | –
29 | CCO[Si](CCCNC(N)=O)(OCC)OCC | inactive | –

What follows are compounds tested on Lipase C (LIPC), LIPC (gene 3990) (assay: LTEA_HepaRG_LIPC: Life Technologies and Expression Analysis (LTEA) Assay for Lipase C (LIPC) using HepaRG (AID 2283514)). Conditions: mRNA level, 48 h; actives raise or lower the signal.
In short: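 LIPC expression was quantified by qRT-PCR against three housekeeping genes (ACTB, GAPDH, POLR2A). Differentiated human HepaRG cells received eight half-log doses (top 100 uM, 0.5% DMSO) in duplicate for 48 h; fitting bidirectional relative to DMSO.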

Row | Structure (SMILES) | outcome | AC50
30 | c1ccc2n[nH]nc2c1 | inactive | –
31 | Cc1oc2c(NC(=O)c3c(Cl)cccc3Cl)cccc2c1C(C)(C)O | – | 37.6 µM (active)
32 | Cc1cc(F)ccc1-c1cc(N2CC[C@@H](O)[C@H]2CO)ncc1N(C)C(=O)C(C)(C)c1cc(C(F)(F)F)cc(C(F)(F)F)c1 | – | 18.6 µM (active)
33 | CC(C)(c1cc(Br)c(O)c(Br)c1)c1cc(Br)c(O)c(Br)c1 | inactive | –
34 | CN1C(=O)N(c2ccccc2Br)Cc2cnc(Nc3ccc4c(c3)OCC(CO)O4)nc21 (configuration not stated) | – | 71.8 µM (active)
35 | CCOC(=O)O[C@H](C)OC(=O)c1ccc2c(c1)cc(C(=O)NC1CCN(C(C)C)CC1)n2Cc1cc(-c2ccc(Cl)s2)on1 | inactive | –
36 | CCCCCCCCOC(=O)c1cc(O)c(O)c(O)c1 | inactive | –
37 | CN(C)c1ccc(C(=C2C=CC(=[N+](C)C)C=C2)c2ccc(N(C)C)cc2)cc1 | – | 3.01 µM (active)
38 | COc1ccc2cc(S(=O)(=O)N[C@H](CC(=O)N[C@H](Cc3ccc(CN4[C@H](C)CCC[C@@H]4C)cc3)C(=O)N(C)C(C)C)c3ccc4c(c3)OCO4)ccc2c1 | inactive | –
39 | CCN(Cc1cccc(S(=O)(=O)O)c1)c1ccc(C(=C2C=CC(=[N+](CC)Cc3cccc(S(=O)(=O)O)c3)C=C2)c2ccccc2S(=O)(=O)[O-])cc1 | inactive | –
40 | Oc1ccc2ccccc2c1 | inactive | –
41 | Clc1cc(Cl)c2c(c1)N=C1CCCCCN1C2 | inactive | –
42 | CC(C)(O)c1ccc(CNC(=O)c2cccnc2Oc2ccc3nonc3c2)cc1 | inactive | –
43 | O=C(O)Cn1c(=O)n(Cc2ccc(Br)cc2F)c(=O)c2ccc(Cl)cc21 | inactive | –
44 | CC/C(=C(/CC)c1ccc(O)cc1)c1ccc(O)cc1 | inactive | –
45 | COc1cc(C(=O)NC2CCN(C)CC2)ccc1Nc1ncc2c(n1)N(C1CCCC1)CC(F)(F)C(=O)N2C | – | 4.65 µM (active)
46 | CCN(CC)C(=O)c1cc(S(=O)(=O)Cc2ccccc2)c(N2CCC(c3ccccc3)CC2)cc1N(CC)CCN(C)C | inactive | –
47 | CC[C@@H]1C[C@H](N(Cc2cc(C(F)(F)F)cc(C(F)(F)F)c2)C(C)=O)c2cc(C(F)(F)F)ccc2N1C(=O)OC(C)C | inactive | –
48 | c1ccc2ccccc2c1 | inactive | –

Row | Structure (SMILES) | outcome | AC50
49 | CCCCCCCCCCCO | inactive | –
50 | Cc1ccc(C(C)C)cc1 | inactive | –
51 | OC12N=C(c3ccccc3)SC1Cc1cc(Cl)ccc12 (configuration not stated) | – | 17 µM (active)
52 | CN(C)C(=O)C1(N2CCCCC2)CCN(CC[C@@]2(c3ccc(Cl)c(Cl)c3)CN(C(=O)c3ccccc3)CCO2)CC1 | inactive | –
53 | O=CCCCC=O | inactive | –
54 | NCc1cccc(C2CCN(C(=O)c3ccc(C#Cc4ccccc4F)o3)CC2)c1 | – | 76.6 µM (active)
55 | COc1cccc([C@H](O)C2CCN(CCc3ccc(F)cc3)CC2)c1OC | inactive | –
56 | CC(C)(C)c1csc(-c2cc3cc(OCc4ccccc4CC(=O)O)ccc3o2)n1 | – | 25.1 µM (active)
57 | O=c1[nH]sc2ccccc12 | inactive | –
58 | O=c1c(-c2ccc(O)cc2)coc2cc(O)cc(O)c12 | inactive | –
59 | CCCCCCCC[Si](OCC)(OCC)OCC | inactive | –
60 | CCCCOC(=O)CC(CC(=O)OCCCC)(OC(C)=O)C(=O)OCCCC | inactive | –
61 | CCCCCCCCN(C)CCCCCCCC | inactive | –
62 | CC[C@H](NC(=O)c1cc(F)ccc1NS(=O)(=O)c1cccc2cccnc12)c1ccccc1 | – | 20.1 µM (active)
63 | CCCCCCCCCCCC[N+](C)(C)C | – | 89.2 µM (active)
64 | O=C1CCC(C2CCCCC2)CC1 | inactive | –
65 | O=C1c2ccccc2C(=O)N1CCc1noc(-c2ccc(CN3CCCCCC3)s2)n1 | inactive | –
66 | CC1=CC(=O)/C(=C(/C)O)C(=O)O1 | inactive | –
67 | CCO[Si](CCCNC(N)=O)(OCC)OCC | inactive | –

From PubChem BioAssay (EPA / NIEHS)
